Experimental findings from ChEMBL document CHEMBL1961873, “Compounds: GSK PKIS; Assays: Nanosyn kinase panel” (2012) are described below.

Each structure is given as a SMILES string.

The target of assay [1] is Mitogen-activated protein kinase 3 (Homo sapiens) (UniProt P27361). Conditions: at 1 µM.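 Further: values are mean percent inhibition of MAPK3.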
Assay [2] has as its target SRSF protein kinase 3 (Homo sapiens) (UniProt Q9UPE1). Conditions: at 0.1 µM.
For assay [3] the target is unchanged. The following applies: at 1 µM.
In assay [4] the target is Mitogen-activated protein kinase 14 (Homo sapiens) (UniProt Q16539). Conditions: at 0.1 µM.
For assay [5] the target is unchanged. Conditions: at 1 µM.
Assay [6] addresses Mitogen-activated protein kinase 11 (Homo sapiens) (UniProt Q15759). Conditions: at 0.1 µM.
The target is the same in assay [7]. Conditions: at 1 µM.
The target of assay [8] is T1, Mitogen-activated protein kinase 13 (Homo sapiens) (UniProt O15264).
T1 sequence (whole entry): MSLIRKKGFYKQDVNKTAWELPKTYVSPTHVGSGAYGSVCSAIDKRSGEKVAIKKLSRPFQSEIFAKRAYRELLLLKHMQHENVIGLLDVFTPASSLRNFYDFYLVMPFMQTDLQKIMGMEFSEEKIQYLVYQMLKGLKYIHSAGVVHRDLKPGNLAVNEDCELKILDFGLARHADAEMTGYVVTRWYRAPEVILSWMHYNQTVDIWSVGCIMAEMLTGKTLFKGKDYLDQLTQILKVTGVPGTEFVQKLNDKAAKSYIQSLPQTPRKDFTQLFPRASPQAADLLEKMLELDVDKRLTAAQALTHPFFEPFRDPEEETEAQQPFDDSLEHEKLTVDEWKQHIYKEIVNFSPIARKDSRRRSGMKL
The following applies: at 0.1 µM.

The target in assay [9] is T1, Mitogen-activated protein kinase 13 (Homo sapiens). The following applies: at 1 µM.
For assay [10], the target named is T2, Mitogen-activated protein kinase 12 (Homo sapiens) (UniProt P53778).
T2 sequence (whole entry): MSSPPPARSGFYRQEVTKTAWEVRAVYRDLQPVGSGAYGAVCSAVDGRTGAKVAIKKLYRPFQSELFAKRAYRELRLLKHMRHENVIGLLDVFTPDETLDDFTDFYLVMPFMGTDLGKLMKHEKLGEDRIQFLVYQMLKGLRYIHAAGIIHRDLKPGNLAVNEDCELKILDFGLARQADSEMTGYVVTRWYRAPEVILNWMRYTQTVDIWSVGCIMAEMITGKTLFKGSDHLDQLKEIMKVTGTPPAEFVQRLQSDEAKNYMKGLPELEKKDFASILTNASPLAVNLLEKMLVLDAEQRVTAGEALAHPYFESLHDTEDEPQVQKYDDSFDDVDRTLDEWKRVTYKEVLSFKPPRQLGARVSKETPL
The following applies: at 0.1 µM.

In assay [11] the target is T2, Mitogen-activated protein kinase 12 (Homo sapiens). Conditions: at 1 µM.
The target of assay [12] is SRSF protein kinase 1 (Homo sapiens) (UniProt Q96SB4). The following applies: at 0.1 µM.
The target is the same in assay [13]. Conditions: at 1 µM.
In assay [14] the target is Phosphatidylinositol 4,5-bisphosphate 3-kinase catalytic subunit alpha isoform (Homo sapiens) (UniProt P42336). The following applies: at 0.1 µM.
For assay [15] the target is unchanged. Conditions: at 1 µM.
The target in assay [16] is T3, Phosphatidylinositol 4,5-bisphosphate 3-kinase catalytic subunit delta isoform (Homo sapiens) (UniProt O00329).
T3 sequence (whole entry): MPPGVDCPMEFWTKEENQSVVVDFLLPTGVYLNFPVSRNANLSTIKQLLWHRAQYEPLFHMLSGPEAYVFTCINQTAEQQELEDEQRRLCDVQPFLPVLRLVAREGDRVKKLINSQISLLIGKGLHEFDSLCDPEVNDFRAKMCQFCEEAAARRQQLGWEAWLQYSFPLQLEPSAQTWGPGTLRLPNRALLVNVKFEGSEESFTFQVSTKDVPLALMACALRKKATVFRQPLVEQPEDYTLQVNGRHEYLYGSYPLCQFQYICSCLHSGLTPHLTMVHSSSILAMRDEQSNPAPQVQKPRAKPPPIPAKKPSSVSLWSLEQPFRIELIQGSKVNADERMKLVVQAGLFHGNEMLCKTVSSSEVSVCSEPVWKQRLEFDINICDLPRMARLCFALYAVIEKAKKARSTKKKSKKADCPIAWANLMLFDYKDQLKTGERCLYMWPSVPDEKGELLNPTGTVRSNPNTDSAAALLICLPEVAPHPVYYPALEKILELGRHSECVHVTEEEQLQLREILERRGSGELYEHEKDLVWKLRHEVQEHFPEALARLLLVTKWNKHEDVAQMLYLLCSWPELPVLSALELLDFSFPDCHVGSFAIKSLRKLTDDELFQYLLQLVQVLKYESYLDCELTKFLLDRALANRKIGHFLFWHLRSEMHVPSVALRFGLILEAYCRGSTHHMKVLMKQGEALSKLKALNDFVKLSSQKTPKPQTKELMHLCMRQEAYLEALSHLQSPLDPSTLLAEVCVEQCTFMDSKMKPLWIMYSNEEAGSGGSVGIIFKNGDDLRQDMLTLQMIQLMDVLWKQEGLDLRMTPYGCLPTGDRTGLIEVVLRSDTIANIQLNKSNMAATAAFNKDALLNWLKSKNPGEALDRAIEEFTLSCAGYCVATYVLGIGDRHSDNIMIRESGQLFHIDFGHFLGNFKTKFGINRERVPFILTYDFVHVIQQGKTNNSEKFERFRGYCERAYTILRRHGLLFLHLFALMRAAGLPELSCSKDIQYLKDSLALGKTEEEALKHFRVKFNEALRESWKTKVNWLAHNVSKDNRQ
The following applies: at 0.1 µM.

In assay [17] the target is T3, Phosphatidylinositol 4,5-bisphosphate 3-kinase catalytic subunit delta isoform (Homo sapiens). Conditions: at 1 µM.
Assay [18] deals with Phosphatidylinositol 4-kinase beta (Homo sapiens) (UniProt Q9UBF8). The following applies: at 0.1 µM.
Assay [19] has the same target. Conditions: at 1 µM.
Assay [20] has as its target Sphingosine kinase 1 (Homo sapiens) (UniProt Q9NYA1). Conditions: at 0.1 µM.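 Further: mean percent inhibition of SPHK1 activity, measured within the GSK PKIS screening panel.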

Chain of Mitogen-activated protein kinase 3 (Homo sapiens) (P27361 whole entry): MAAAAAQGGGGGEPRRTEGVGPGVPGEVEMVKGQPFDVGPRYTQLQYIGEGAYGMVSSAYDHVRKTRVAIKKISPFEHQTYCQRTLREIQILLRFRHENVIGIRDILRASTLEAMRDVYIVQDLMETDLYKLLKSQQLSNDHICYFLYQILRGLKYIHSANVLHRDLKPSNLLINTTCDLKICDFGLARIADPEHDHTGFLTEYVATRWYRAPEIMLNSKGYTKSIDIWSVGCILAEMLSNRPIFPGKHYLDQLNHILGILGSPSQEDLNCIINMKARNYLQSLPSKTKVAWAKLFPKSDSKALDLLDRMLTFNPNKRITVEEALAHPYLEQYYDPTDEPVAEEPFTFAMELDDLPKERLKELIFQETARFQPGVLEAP
Chain of Phosphatidylinositol 4,5-bisphosphate 3-kinase catalytic subunit alpha isoform (Homo sapiens) (P42336 whole entry, canonical isoform): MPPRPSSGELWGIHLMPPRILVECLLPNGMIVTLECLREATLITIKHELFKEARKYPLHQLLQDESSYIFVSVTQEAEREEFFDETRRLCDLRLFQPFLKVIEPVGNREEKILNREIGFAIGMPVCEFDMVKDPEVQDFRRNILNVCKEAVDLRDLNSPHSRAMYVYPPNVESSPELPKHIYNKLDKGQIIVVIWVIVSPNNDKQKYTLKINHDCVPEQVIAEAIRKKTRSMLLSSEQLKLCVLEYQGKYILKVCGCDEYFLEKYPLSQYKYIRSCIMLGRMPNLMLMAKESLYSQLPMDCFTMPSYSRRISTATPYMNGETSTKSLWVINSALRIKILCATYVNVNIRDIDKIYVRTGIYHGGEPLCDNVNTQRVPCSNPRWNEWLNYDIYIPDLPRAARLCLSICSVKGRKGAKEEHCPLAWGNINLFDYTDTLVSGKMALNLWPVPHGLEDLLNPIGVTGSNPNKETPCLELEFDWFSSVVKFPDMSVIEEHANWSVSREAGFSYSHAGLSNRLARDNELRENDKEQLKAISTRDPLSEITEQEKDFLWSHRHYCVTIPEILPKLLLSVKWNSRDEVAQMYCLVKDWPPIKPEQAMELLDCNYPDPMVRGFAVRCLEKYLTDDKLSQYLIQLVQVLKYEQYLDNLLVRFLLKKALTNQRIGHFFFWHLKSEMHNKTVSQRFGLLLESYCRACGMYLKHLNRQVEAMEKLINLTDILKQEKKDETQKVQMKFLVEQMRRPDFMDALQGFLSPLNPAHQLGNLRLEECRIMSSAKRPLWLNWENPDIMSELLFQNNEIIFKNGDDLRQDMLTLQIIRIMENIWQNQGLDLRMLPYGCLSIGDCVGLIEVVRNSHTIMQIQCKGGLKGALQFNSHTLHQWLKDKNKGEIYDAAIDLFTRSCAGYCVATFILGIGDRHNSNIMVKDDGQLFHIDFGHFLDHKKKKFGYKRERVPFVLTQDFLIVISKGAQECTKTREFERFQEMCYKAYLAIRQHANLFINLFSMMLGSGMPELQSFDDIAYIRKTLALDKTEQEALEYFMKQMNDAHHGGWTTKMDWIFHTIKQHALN
Chain of Mitogen-activated protein kinase 11 (Homo sapiens) (Q15759 whole entry): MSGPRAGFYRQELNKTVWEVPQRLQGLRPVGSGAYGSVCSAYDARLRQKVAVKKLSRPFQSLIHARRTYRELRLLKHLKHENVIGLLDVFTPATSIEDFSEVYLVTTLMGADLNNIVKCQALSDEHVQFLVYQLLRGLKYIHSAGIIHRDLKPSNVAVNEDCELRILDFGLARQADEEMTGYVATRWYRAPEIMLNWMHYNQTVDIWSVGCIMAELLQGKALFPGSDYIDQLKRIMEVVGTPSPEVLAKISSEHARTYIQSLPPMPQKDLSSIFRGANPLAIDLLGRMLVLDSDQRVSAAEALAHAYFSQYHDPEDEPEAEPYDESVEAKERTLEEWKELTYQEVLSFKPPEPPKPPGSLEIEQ
Chain of Mitogen-activated protein kinase 14 (Homo sapiens) (Q16539 whole entry): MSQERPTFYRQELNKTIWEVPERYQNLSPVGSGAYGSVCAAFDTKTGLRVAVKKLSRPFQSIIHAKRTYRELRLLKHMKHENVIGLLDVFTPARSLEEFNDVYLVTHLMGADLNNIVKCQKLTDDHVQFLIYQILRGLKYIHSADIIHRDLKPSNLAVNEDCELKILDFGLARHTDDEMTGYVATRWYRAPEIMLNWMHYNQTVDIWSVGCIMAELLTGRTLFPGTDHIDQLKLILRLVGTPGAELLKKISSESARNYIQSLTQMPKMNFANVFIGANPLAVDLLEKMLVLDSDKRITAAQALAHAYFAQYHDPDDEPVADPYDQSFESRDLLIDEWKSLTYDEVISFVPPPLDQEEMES
Chain of SRSF protein kinase 1 (Homo sapiens) (Q96SB4 whole entry): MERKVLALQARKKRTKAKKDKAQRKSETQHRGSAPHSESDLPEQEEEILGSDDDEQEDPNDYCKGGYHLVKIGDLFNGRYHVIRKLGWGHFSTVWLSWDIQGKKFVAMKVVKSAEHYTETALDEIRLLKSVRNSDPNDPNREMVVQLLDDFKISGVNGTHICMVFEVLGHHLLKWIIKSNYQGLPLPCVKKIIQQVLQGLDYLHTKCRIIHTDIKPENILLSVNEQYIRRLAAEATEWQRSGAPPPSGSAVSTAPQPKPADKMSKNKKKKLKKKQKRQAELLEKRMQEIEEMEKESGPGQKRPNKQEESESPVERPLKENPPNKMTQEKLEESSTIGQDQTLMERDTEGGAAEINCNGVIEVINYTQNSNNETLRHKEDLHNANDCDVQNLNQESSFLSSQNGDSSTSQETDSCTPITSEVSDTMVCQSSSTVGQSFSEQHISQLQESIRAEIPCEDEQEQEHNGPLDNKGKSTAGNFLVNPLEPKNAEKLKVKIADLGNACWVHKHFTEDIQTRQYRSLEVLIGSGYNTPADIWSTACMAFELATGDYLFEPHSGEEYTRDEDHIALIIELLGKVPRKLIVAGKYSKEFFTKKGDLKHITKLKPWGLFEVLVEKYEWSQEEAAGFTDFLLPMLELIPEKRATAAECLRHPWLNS
Chain of Sphingosine kinase 1 (Homo sapiens) (Q9NYA1 whole entry): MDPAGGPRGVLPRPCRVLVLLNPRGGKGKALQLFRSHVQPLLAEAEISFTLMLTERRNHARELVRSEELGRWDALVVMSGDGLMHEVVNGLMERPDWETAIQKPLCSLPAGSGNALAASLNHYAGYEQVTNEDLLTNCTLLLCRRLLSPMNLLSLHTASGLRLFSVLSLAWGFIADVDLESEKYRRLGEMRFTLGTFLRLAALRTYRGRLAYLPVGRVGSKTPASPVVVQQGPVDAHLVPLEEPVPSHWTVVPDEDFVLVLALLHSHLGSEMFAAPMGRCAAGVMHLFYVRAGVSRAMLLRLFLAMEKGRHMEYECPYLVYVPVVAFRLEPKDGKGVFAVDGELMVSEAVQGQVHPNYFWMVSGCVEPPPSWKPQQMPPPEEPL
Chain of Phosphatidylinositol 4-kinase beta (Homo sapiens) (Q9UBF8 2-816 limits assumed): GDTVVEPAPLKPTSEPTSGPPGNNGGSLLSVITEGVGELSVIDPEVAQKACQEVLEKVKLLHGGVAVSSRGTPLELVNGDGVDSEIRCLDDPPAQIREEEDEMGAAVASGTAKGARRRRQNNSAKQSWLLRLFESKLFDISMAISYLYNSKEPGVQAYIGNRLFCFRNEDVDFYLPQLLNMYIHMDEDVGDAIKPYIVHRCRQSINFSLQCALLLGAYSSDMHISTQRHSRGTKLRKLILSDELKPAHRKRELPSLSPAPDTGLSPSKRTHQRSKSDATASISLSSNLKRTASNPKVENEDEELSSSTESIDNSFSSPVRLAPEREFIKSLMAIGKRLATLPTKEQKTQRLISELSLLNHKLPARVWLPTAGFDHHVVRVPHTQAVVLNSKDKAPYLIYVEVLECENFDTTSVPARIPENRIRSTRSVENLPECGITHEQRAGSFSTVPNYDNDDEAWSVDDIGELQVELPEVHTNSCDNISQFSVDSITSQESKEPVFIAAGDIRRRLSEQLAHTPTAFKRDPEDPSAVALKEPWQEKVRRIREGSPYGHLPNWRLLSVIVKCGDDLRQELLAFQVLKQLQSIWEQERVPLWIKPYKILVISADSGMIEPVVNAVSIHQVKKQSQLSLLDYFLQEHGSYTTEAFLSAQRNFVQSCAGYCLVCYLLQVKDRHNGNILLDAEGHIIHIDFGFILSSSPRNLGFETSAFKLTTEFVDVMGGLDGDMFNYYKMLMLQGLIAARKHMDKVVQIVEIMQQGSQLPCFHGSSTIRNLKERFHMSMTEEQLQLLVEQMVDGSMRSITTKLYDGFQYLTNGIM
Chain of SRSF protein kinase 3 (Homo sapiens) (Q9UPE1 whole entry): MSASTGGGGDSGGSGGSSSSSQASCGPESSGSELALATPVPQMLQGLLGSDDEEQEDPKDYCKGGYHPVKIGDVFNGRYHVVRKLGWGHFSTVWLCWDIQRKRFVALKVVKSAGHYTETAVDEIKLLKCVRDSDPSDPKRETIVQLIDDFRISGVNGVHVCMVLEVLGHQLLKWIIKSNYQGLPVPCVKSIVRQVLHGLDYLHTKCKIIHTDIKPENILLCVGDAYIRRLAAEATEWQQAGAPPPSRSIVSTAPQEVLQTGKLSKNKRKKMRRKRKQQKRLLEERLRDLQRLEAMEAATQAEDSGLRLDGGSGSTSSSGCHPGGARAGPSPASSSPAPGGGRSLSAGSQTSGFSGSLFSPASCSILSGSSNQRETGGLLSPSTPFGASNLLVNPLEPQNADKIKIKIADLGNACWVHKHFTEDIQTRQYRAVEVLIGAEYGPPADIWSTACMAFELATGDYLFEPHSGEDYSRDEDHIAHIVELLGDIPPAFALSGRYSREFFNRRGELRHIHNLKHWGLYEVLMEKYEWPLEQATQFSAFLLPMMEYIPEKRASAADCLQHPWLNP

The term inhibition denotes the change of the read-out against control, counted positive when it falls. `CS(=O)(=O)CCNCc1ccc(-c2ccc3ncnc(Nc4ccc(OCc5ccccc5)cc4)c3c2)o1`: the inhibition in assay [1] is 1.62%; in [2], -0.49%; in [3], 0.73%; in assay [4], 4.73%; in assay [5], 7.34%; in assay [6] it was 2.9%. Also, the inhibition was 4.87% in assay [7]; 2.17% in assay [8]; 1.45% in assay [9]; 2.39% in assay [10]; 2.57% in [11]; -2.16% in assay [12]. For the same compound, the inhibition in assay [13] was -2.56%; in assay [14], 2.93%; in assay [15], 4.79%; in assay [16], 0.74%; in assay [17], 2.65%; in assay [18], 0.91%. Further, the inhibition in assay [19] is 0.45%; in assay [20] it was -0.6%.

As for `COc1cccc(-n2ncc3c(N/N=C/c4ccc(C(=O)NCCN(C)C)cc4)ncnc32)c1`, the inhibition was 2.75% in assay [1]; 1.28% in assay [2]; 0.91% in assay [3]; 2.36% in assay [4]; 11.8% in assay [5]; 0.2% in assay [6]. Also, the inhibition in assay [7] is 3.19%; in [8], 3.46%; in assay [9], 23.5%; in assay [10], 4.06%; in [11], 4.67%; in [12], -1.63%. The inhibition in [13] was -2.59%; in assay [14], 2.48%; in assay [15] it was 20.2%; in [16], 4.52%; in assay [17], 16.3%; in assay [18] it was -3.13%. Further, the inhibition stood at 5.75% in assay [19] and 5.89% in assay [20].

For `CNC(=O)c1sc(-n2cnc3cc(OC)c(OC)cc32)cc1OCc1ccccc1C(F)(F)F`, the inhibition in assay [1] was 3.4%; in assay [2], -2.11%; in assay [3], -0.26%; in assay [4], 5.47%; in assay [5], 5.08%; in assay [6], 4.76%. In addition, the inhibition was 4.92% in assay [7]; 3.34% in [8]; 1.88% in assay [9]; 1.92% in [10]; 1.74% in [11]; -2.64% in [12]. In addition, the inhibition in assay [13] was -0.97%; in [14], 3.44%; in assay [15] it was 4.4%; in [16], 0.73%; in assay [17], 6.41%; in [18], 6.54%. Further, the inhibition in assay [19] is 0.66%; in assay [20], -7.75%.

Consider `O=C(O[C@H]1CN[C@H](C#Cc2cc3ncnc(Nc4ccc5c(cnn5Cc5ccccc5)c4)c3s2)C1)N1CCOCC1`, for which the inhibition in assay [1] was 1.75%; in assay [2], -1.9%; in assay [3], -0.82%; in [4], 0.21%; in [5] it was 0.45%; in assay [6] it was 1.51%. Further, the inhibition in assay [7] is 4.76%; in assay [8], -1.3%; in assay [9], -2.91%; in assay [10], -1.24%; in assay [11], -0.96%; in [12] it was -2.05%. Moreover, the inhibition was -3.6% in assay [13]; -1.75% in assay [14]; 7.49% in assay [15]; 0.29% in assay [16]; 9.02% in assay [17]; 1.41% in assay [18]. Besides, the inhibition was 2.11% in [19] and 2.86% in assay [20].

On to `CCCNc1cccc(-n2ncc3c(N/N=C/c4ccncc4)ncnc32)c1`, for which the inhibition was 3.62% in assay [1]; -0.81% in assay [2]; 0.97% in assay [3]; 1.81% in assay [4]; 7.62% in assay [5]; 4.76% in assay [6]. Further, the inhibition in [7] was determined as 25.5%; in [8], 0.94%; in [9], 3.1%; in assay [10], 0.51%; in [11], 0.33%; in assay [12], 0.43%. Besides, the inhibition in [13] was found to be 3.51%; in assay [14] it was 1.36%; in [15], 3.81%; in assay [16], 3.31%; in [17], 14.7%; in [18], 5.69%. Further, the inhibition was determined as 4.32% in assay [19] and 0.21% in assay [20].

As for `CNC(=O)c1cncc(/C=C/c2ccccc2C)c1`, the inhibition in assay [1] is 4.66%; in assay [2], -0.87%; in assay [3] it was 3.21%; in [4] it was 3.76%; in assay [5] it was 6.09%; in [6], 4.82%. The inhibition is 7.21% in assay [7]; 4.01% in assay [8]; 3.77% in [9]; 1.29% in assay [10]; 1.72% in assay [11]; -0.49% in assay [12]. Also, the inhibition in assay [13] was 2.3%; in assay [14], 2.18%; in assay [15], 2.76%; in assay [16] it was 1.24%; in [17] it was 0.42%; in [18], -3.61%. For the same compound, the figures for the inhibition in [19] and in [20] were 7.59% and 0.67%, respectively.
